Drawing on PubChem BioAssay (NCATS), this text covers Potency for 24 compounds.

Results filed as inconclusive are left out. The source made the active and inactive calls. The call rests on the fitted dose curve; in most records, active means well fitted inhibition curve with a large enough effect in the repeat runs; inconclusive means weak or mixed curves; inactive means flat fitted curve, though single readings scatter.
Potency means the concentration at half of the fitted maximal effect.

The assay deals with Cytochrome P450 2D6 (Homo sapiens) (UniProt P10635). Kind of assay: Cytochrome P450 family 2 subfamily D member 6 (CYP2D6) small molecule antagonists: luciferase biochemical (cell-free) qHTS assay (AID 1645840). Further: nearly all actives have a fitted effect of over 55% in size. Conditions: P450-Glo CYP2D6 enzyme, luciferin luminescence, 1 h; series mostly up to 57.4 µM. A digest of the protocol: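 P450-Glo CYP2D6 system: proluciferin substrate converted by enzyme to luciferin, read by luminescence proportional to activity. Enzyme-substrate mix with compound 10 min at room temperature, then NADPH regeneration 1 h before detection reagent.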
Cytochrome P450 2D6 (Homo sapiens), sequence (P10635 whole entry, looked up): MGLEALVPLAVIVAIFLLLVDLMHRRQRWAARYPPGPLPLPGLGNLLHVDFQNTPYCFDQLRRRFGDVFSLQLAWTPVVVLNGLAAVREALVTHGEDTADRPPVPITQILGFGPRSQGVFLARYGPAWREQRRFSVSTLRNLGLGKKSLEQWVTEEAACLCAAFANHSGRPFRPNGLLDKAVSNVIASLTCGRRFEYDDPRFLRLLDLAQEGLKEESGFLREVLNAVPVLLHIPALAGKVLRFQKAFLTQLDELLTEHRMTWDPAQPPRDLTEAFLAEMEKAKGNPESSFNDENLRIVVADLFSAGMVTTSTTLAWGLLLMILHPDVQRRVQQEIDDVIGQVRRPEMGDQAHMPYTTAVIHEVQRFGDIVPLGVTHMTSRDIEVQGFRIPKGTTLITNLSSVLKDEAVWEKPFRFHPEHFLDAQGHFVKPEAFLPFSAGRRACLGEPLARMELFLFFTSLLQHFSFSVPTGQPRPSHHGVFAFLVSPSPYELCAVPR
A general note: In qHTS, concentration-response curves come from the screen itself.
On to `CCCCn1cnc2cc(NCc3ccccc3Cl)ccc21`, for which the Potency is 0.12 µM (active).
Then `COc1ccc(C(Nc2ccccn2)c2ccc3ccc(C)nc3c2O)cc1C` (centres undefined), with 21.3 µM (active).
Regarding `O=C(CC1N=C2c3ccccc3N=C(SCc3ccc(F)cc3)N2C1=O)NC1CCCCC1` (centres undefined), the Potency is 3.01 µM (active).
In the case of `COc1cccc(-c2oc3ccc(C)cc3c(=O)c2O)c1`, the Potency was 7.56 µM (active).
As to `Cc1cncn1CCc1nc2c3ccccc3nc(SCC(=O)Nc3cccc(Cl)c3)n2n1`, the Potency was 0.674 µM (active).
Take `Cc1ccc(C2=CC(c3ccccc3C)n3c(nc4ccccc43)N2)cc1` (centres undefined): the Potency is 9.52 µM (active).
Take `CC1(C#N)CCN(c2c(C(=O)N3CCN(C(=O)C4CC4)CC3)cnc3ccc(Cl)cc23)CC1`: the Potency entry was “inactive”.
Consider `NC(=O)c1ccc(Cc2c(-c3cccc(-c4ccccc4)c3)[nH]n(-c3nc(C(=O)O)cs3)c2=O)cc1`, for which the Potency was 23.9 µM (active).
Consider `COC(=O)c1c(-c2ccc(Cl)cc2)noc1N1CCN(c2ccccc2OC)CC1`, for which the Potency result was “inactive”.
`CCCOCc1cc(CN2CCN(c3cccc(Cl)c3)CC2)c(O)c2ncccc12`: the Potency result is “inactive”.
Then `Cc1ccc(-n2c(SCc3ccccc3F)nc3[nH]ncc3c2=O)cc1C`, with 16.9 µM (active); and `CCOc1ccc(CNC(=O)Cn2c(=O)c3cccn3c3ccc(F)cc32)cc1OC`, with “inactive”; and `Cc1ccc(-n2c(SCc3ccccc3C)nc3[nH]ncc3c2=O)cc1C`, with 12 µM (active).
As to `Cc1cccc2nc(-c3ccccn3)c(Nc3ccc(F)cc3)n12`, the Potency was 10.7 µM (active).
`CCOC(=O)c1ccc(NC(=O)CSc2cc(-c3ccccc3)nc(C)n2)cc1`: the Potency entry is “inactive”.
In the case of `Cc1ccnc(NC(c2cccc(O)c2)c2ccc3ccc(C)nc3c2O)c1` (centres undefined), the Potency was 13.5 µM (active).
As for `CC1(C#N)CCN(c2c(C(=O)N3CCN(C(=O)C4CC4)CC3)cnc3c(F)cc(F)cc23)CC1`, the Potency result is “inactive”.
For `Clc1cccc(-n2ncc3c(NCCCn4ccnc4)ncnc32)c1`, the Potency is 2.13 µM (active).
Then `Cc1nnc(N2CCC(C(=O)NCCc3ccccc3Cl)CC2)c2nn(-c3ccccc3)c(C)c12`, with 2.13 µM (active); and `O=C(O)C1CSC(C(=O)O)N1` (centres undefined), with “inactive”.
For the compound `Cc1ccc(S(=O)(=O)Nc2nc3n(n2)C(c2ccc(F)cc2)C=C(c2ccccc2)N3)cc1` (centres undefined), the Potency entry is “inactive”.
Take `COc1cc(C(c2c(C)[nH][nH]c2=O)c2c(C)[nH][nH]c2=O)ccc1OC(=O)c1ccccc1F`: the Potency result is “inactive”.
For the compound `Cc1noc(/C=C/c2cccs2)c1S(=O)(=O)N1CCC(C(=O)NCc2ccc(Cl)cc2)CC1`, the Potency is 2.39 µM (active).
With `CCc1ccc(-n2c(SCc3cccc(F)c3)nc3[nH]ncc3c2=O)cc1`, the Potency is 12 µM (active).
